BioA inh-1: BioA (M. tuberculosis) enzyme inhibition; purified M. tuberculosis BioA enzyme, plate reader; inhibition, % at 9.99 µM; 0.096% of 360,000 active; AID 602481; in the data active = inhibition above about 40%
FadD28 binding: M. tuberculosis FadD28 bisubstrate binding inhibition; FadD28 bisubstrate probe binding, fluorescence polarization; inhibition, % at 12.5 µM; 0.22% of 360,000 active; in the data active = inhibition above about 8.5%, passing the limit was not always enough
BH1578 lux ind: inducers of Vibrio cholerae quorum light production without autoinducers; 0.16% of 350,000 active; V. cholerae BH1578 lux reporter, luminescence, 6 h; activation, % at 18.7 µM; AID 588436; in the data active = activation mostly above about 9.7%, no sharp cut-off
Yp Topo-I inh: Y. pestis Topo-I inhibition via cleavage products. Y. pestis Topo-I cleavage product accumulation, plate reader. AID 504884. activity, % at 10 µM. 0.064% of 360,000 active; in the data active = activity above about 50%, passing the limit was not always enough
TcdB inh: TcdB glycohydrolase inhibition; P18177; TcdB glycohydrolase enzymatic assay, plate reader; inhibition, % at 9.99 µM; 0.24% of 350,000 active; in the data active = inhibition above about 10%
Target sequence (P18177 whole entry, looked up): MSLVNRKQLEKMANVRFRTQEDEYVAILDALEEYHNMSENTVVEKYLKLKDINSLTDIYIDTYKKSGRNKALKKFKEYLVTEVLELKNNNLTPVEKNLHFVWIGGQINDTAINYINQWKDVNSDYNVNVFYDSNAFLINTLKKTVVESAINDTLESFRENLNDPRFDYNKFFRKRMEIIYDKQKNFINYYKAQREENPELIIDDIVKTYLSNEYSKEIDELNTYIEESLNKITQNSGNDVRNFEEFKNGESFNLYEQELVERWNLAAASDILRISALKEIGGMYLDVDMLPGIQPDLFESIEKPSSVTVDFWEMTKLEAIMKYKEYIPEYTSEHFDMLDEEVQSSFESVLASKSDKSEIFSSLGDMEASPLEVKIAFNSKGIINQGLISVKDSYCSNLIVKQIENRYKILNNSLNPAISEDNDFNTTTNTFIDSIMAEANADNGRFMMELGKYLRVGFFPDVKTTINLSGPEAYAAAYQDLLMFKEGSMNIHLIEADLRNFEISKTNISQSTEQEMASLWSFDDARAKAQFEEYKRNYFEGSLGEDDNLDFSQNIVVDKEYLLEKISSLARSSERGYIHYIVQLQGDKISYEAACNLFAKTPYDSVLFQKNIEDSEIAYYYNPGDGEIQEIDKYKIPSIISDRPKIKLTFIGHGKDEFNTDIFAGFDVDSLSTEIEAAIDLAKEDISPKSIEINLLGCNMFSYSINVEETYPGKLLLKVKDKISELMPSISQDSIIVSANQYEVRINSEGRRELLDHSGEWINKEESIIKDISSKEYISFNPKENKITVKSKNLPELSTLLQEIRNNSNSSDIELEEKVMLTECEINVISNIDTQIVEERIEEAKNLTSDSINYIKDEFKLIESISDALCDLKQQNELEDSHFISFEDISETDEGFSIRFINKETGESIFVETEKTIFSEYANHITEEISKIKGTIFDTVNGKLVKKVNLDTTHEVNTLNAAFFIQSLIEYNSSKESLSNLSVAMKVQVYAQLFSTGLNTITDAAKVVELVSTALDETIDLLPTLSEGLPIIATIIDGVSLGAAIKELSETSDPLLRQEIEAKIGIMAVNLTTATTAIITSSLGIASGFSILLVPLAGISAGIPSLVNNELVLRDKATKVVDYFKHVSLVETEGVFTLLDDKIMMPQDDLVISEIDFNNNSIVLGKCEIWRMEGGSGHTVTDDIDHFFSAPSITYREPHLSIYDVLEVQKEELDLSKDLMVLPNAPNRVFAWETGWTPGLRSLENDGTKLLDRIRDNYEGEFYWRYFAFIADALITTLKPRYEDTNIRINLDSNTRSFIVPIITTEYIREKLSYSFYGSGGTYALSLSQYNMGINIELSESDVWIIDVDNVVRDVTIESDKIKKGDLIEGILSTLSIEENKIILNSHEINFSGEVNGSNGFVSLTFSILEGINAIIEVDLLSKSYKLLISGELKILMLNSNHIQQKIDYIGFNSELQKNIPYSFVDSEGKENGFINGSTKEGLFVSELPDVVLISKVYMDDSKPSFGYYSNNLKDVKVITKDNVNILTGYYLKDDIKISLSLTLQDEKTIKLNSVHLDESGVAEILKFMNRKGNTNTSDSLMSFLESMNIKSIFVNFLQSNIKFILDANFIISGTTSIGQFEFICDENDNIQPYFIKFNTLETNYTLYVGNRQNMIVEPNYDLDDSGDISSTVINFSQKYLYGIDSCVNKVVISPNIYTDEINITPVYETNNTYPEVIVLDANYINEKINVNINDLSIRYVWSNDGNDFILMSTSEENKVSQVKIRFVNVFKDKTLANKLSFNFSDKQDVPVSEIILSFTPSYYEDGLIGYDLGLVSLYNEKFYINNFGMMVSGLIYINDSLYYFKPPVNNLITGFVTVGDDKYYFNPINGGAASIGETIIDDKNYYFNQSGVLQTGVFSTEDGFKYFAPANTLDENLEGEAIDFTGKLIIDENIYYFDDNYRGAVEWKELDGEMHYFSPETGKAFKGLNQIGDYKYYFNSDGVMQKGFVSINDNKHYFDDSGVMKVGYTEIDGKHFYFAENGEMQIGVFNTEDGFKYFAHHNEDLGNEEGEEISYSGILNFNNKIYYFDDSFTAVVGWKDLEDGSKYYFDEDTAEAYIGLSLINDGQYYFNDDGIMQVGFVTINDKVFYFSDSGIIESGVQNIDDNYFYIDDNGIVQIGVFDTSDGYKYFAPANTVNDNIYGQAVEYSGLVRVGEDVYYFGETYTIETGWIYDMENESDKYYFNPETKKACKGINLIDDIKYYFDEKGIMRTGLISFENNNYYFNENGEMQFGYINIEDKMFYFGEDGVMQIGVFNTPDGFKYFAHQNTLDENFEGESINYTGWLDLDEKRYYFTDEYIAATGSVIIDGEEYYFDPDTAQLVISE
BioA inh-2: Mtb BioA enzyme inhibition | shares compounds with BioA inh-1 | purified BioA enzyme, plate reader, dose response | max activity, % | 310 tested, under 10 active | AID 651679;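 note: top concentration of the dilution series was 10 µM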
HepG2 tox 2: HepG2 viability loss. shares compounds with BioA inh-1. HepG2 cytotoxicity, plate reader. max activity, %. 310 tested, under 10 active
3T3 cytotox 5: cytotoxicity in NIH3T3 cells | shares compounds with BioA inh-1 | plate reader | activity change, negative = cytotoxicity, % at 26 µM | 310 tested, under 10 active | AID 651900
Numbers without * were called inactive; i = inactive; u = inconclusive; x = not tested or not shown; [ ] = another dose, or the depositor's remark. A selection: hits, their analogues and other compounds. The true share with any hit is near 0.58%. Unless noted, the rule behind the calls is not given here.

SMILES | BioA inh-1 | FadD28 binding | BH1578 lux ind | Yp Topo-I inh | TcdB inh | BioA inh-2 | HepG2 tox 2 | 3T3 cytotox 5
CCc1ccc2[nH]c(=O)c(C(c3nnnn3Cc3ccccc3)N3CCOCC3)cc2c1 (stereo not given) | 0 | -1 | i | 7 | x | x | x | x
CC(C)N1CCc2c(sc(NC(=O)c3ccc(C(=O)c4ccccc4)cc3)c2C(N)=O)C1 | -2 | -2 | 0 | -5 | 1 | x | x | x
CN1c2ccc(-c3ccccc3F)cc2[C@H]2[C@H](CCN2C(=O)CN2CCOCC2)[C@@H]1CO | 7 | x | x | x | 1 | x | x | x
CCc1ccc(C(=O)Nc2ccc(OC)c(S(=O)(=O)N3CCOCC3)c2)cc1 | x | -2 | 0 | 3 | -2 | x | x | x
COc1ccc(NC(=O)CN2C(=O)NC(C)(c3ccc(C)cc3)C2=O)c([N+](=O)[O-])c1 (stereo not given) | 0 | -3 | i | -16 | 1 | x | x | x
CC(C)CNC(=O)[C@@H]1c2ccccc2C(=O)N(CC23CC4CC(CC(C4)C2)C3)[C@H]1c1ccc(CO)cc1 | 1 | x | x | x | 0 | x | x | x
O=C(CN1C(=O)/C(=C/c2cccc(Br)c2)SC1=S)Nc1cccnc1 | 88* | 0 | i | 17 | -1 | 5 | 4 | 0
COc1cc(OC)c(C(=O)Nc2cccnc2)cc1OC | 85* | -1 | -1 | -4 | 2 | 4 | -7 | -3
Cc1nc2nc(SCC(=O)NCc3ccco3)nn2c(C)c1Cc1c(F)cccc1Cl | 48* | -4 | 0 | 21 | x | 3 | 22 | -1
C[C@@H]1CN([C@H](C)CO)C(=O)Cc2cc(NC(=O)Nc3cccc4ccccc34)ccc2O[C@@H]1CN(C)Cc1ccc(C(=O)Nc2ccccc2N)cc1 | x | x | x | x | -1 | x | x | x
COc1ccc(-c2nc3ccc(Cl)cn3c2Cc2ccccc2)cc1OC | 70* | -6 | x | x | 2 | -9 | -13 | -7
CC(C)NC(=O)N(C)C[C@H]1OCc2ccccc2-c2c(n(C)c3ccccc23)C(=O)N([C@@H](C)CO)C[C@@H]1C | 2 | x | x | x | 1 | x | x | x
CC(C)(C)c1cc(C(=O)Nc2cccnc2)cc(C(=O)Nc2cccnc2)c1 | 45* | -4 | i | 5 | 0 | 4 | 11 | 8
O=C(c1ccncc1)N1CC[C@@H]2[C@H](CO)Nc3ccc(Br)cc3[C@@H]21 | 104* | x | x | x | x | -5 | i | -5
CCCOC(=O)c1cccc(NC(=O)c2cccnc2)c1 | 43* | -2 | -2 | 0 | x | -8 | 7 | -3
CCc1c(C)nc2ncnn2c1Nc1ccc(C#N)c(Cl)c1 | 40* | 0 | 0 | -6 | x | -6 | -7 | -7
CC(/C=C1\SC(=S)N(NS(=O)(=O)c2ccccc2)C1=O)=C\c1ccccc1 | 2 | u | 0 | 0 | 0 | x | x | x
CC(=O)N[C@H]1CC[C@@H](CCNC(=O)C2CC2)O[C@@H]1CO | 0 | x | x | x | -1 | x | x | x
COC(=O)C1CCN(C(c2ccc(OC)c(OC)c2)c2sc3nc(C)nn3c2O)CC1 (stereo not given) | 45* | 0 | 0 | -4 | -1 | -8 | 14 | -7
O=C(O)CSc1ncnc2scc(-c3ccc(Br)cc3)c12 | 45* | -1 | -1 | -4 | 2 | -6 | 19 | -3
O=C(c1ccccn1)N(Cc1ccco1)C1(C(=O)NC2CCCC2)CCCCC1 | x | -1 | -1 | 4 | x | x | x | x
COc1ccc(S(=O)(=O)N2C[C@@H](O)COC[C@@H]3O[C@@H](CC(=O)NCCCN4CCOCC4)CC[C@H]32)cc1 | 1 | x | x | x | -2 | x | x | x
CCOC(=O)C1=C(C)NC2=C(C(=O)CCC2)C1c1coc2ccccc2c1=O (stereo not given) | -1 | -3 | i | 0 | 2 | x | x | x
O=C(CSc1nnc(-c2ccncc2)n1-c1ccc(Cl)cc1)NCc1cccs1 | 47* | -2 | -2 | -2 | x | -10 | -13 | -8
COC(=O)C[C@H]1CC[C@@H]2[C@H](COC[C@@H](O)CN2C(=O)Nc2cccc(F)c2)O1 | 42* | x | x | x | 1 | -7 | i | -5
SMILES | BioA inh-1 | FadD28 binding | BH1578 lux ind | Yp Topo-I inh | TcdB inh | BioA inh-2 | HepG2 tox 2 | 3T3 cytotox 5
COc1ccccc1NC(=O)N[C@@H]1CC[C@H](CCn2cc(-c3cccnc3)nn2)O[C@H]1CO | 57* | x | x | x | 0 | 5 | i | -9
COc1ccc(NC(=O)c2ccc(Cl)nc2)cc1S(=O)(=O)N1CCOCC1 | 59* | -3 | i | 4 | 0 | -9 | -14 | -4
CCOC(=O)N1CCN(C(=O)C2CCN(S(=O)(=O)CC)CC2)CC1 | -2 | 1 | -6 | -8 | 0 | x | x | x
CN(C)CCCNC(=O)[C@@H]1[C@@H](CO)[C@@H]2Cn3c(ccc(-c4ccccc4)c3=O)[C@@H]2N1C | 0 | x | x | x | 0 | x | x | x
Cc1ccc(Cc2c(C)nc3nc(SCC(=O)NCc4ccco4)nn3c2C)cc1 | 50* | -1 | -3 | 17 | x | -6 | 12 | 0
O=C(N[C@H]1CC[C@@H](CCn2cc(-c3cccnc3)nn2)O[C@H]1CO)c1ccccc1F | 47* | x | x | x | 0 | 3 | i | 2
C#CCSc1nnc(-c2sc(-c3ccccc3)nc2C)n1C | 60* | -1 | 0 | -2 | x | -3 | -14 | 3
CN(CC(=O)Nc1ccccc1Cl)C(=O)CSc1nc2ccccc2s1 | 1 | -2 | 0 | 15 | 1 | x | x | x
C/C=C/c1ccc2c(c1)O[C@@H](CN(C)C(=O)Nc1ccc(F)cc1)[C@@H](C)CN([C@@H](C)CO)S2(=O)=O | 55* | x | x | x | 0 | -5 | i | -14
CNC(=O)C[C@H]1CC[C@@H]2[C@H](COC[C@@H](O)CN2C(=O)Nc2cccc(OC)c2)O1 | 77* | x | x | x | 0 | 5 | i | -6
Cc1nc2c(C(=O)N3CCN(c4ccccn4)CC3)cnn2c(C)c1Cc1cccc(Cl)c1 | 40* | -2 | i | 19 | x | -6 | 11 | 5
CCNC(=O)[C@H]1[C@H](CO)[C@H]2Cn3c(ccc(-c4ccccc4)c3=O)[C@@H]1N2CCC(F)(F)F | -1 | x | x | x | x | x | x | x
O=C(NCc1nc(-c2ccc(C(F)(F)F)cc2)no1)c1cccs1 | x | -3 | -1 | 0 | -1 | x | x | x
CCCNC(=O)c1cc2c(c(-c3cccc(-c4cccc(F)c4)c3)n1)[C@H](CCO)N([S@@](=O)C(C)(C)C)C2 | 1 | x | x | x | 1 | x | x | x
O=C(Nc1ccc(NS(=O)(=O)c2ccccc2)cc1)c1cccnc1 | 52* | 4 | 0 | -4 | 1 | 9 | -9 | -3
O=C(Nc1cccnc1)c1ccc(Cl)c(Cl)c1 | 60* | 0 | -1 | -10 | 2 | -6 | 13 | 2
